The term inhibition denotes the relative decrease from the control value, in per cent. What is called IC50 is the concentration needed to halve the response being measured.

Experiment [1] concerns the target Sentrin-specific protease 8 (Homo sapiens) (UniProt Q96LD8). The experiment in a line: SENP8 protease inhibitors, retest, confirmation, biochemical, luminescence, single concentration (AID 488912;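 active = mean inhibition across replicates above about 50%, limit read from the data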). To be noted: Recombinant SENP8, Z-RLRGG-aminoluciferin luminescence, 60 min; at 12.5 µM; stronger effect = higher value.
Experiment [2] addresses Sentrin-specific protease 6 (Homo sapiens) (UniProt Q9GZR1). The experiment in a line: SENP6 protease inhibitors, confirmation, biochemical, luminescence, single concentration (AID 488915;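 active = mean inhibition above about 50% in the one-dose retest, limit read from the data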). Conditions: recombinant SENP6, Z-RLRGG-aminoluciferin luminescence; at 12.5 µM; stronger effect = higher value.
Experiment [3] concerns the target Sentrin-specific protease 7 (Homo sapiens) (UniProt Q9BQF6). The experiment in a line: SENP7 protease inhibitors, retest, confirmation, biochemical, luminescence, single concentration (AID 488917;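 active = mean inhibition above about 50% in the one-dose retest, limit read from the data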). Conditions: recombinant SENP7, Z-RLRGG-aminoluciferin luminescence, 40 min; at 12.5 µM; stronger effect = higher value.
For the next experiment, the target named is Caspase-3 (Homo sapiens) (UniProt P42574). The experiment in a line: caspase-3 protease inhibitors, confirmation, selectivity assay for SENP inhibitor project, biochemical, single concentration (AID 488918;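 active = mean inhibition above about 50%, limit read from the data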;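 note: plate controls were enzyme with DMSO for no effect and wells without caspase-3 for full effect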). To be noted: purified caspase-3, Z-DEVD-aminoluciferin luminescence, 60 min; at 12.5 µM; stronger effect = higher value.
Caspase-3 (Homo sapiens), sequence (P42574 28-227 limits assumed): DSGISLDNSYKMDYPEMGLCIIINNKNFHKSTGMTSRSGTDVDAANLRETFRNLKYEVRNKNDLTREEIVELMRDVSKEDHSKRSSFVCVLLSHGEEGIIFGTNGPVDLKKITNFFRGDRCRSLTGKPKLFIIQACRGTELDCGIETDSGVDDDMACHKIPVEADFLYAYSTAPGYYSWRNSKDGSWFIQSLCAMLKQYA
The nature of experiment [4]: luciferase luminescence interference by compounds, confirmation, artefact control for SENP inhibitor project, biochemical, single concentration, SENP8 reaction pre-completed (AID 488919;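 active = mean inhibition above about 50% when retested at one dose, limit read from the data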;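 note: plate controls were DMSO wells with completed reaction for no effect and substrate without enzyme for full effect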). To be noted: Pre-incubated SENP8/Z-RLRGG-aminoluciferin, at 12.5 µM, stronger effect = higher value.
Experiment [5] is described as follows: inhibition of Brca1/Bard1 split-luciferase complementation, confirmation, counter-screen for Mdm2/MdmX interaction inhibitor project, luminescence, single concentration (AID 504668). To be noted: Brca1/Bard1 bimolecular luciferase complementation counterscreen, at 8 µM, stronger effect = higher value.
Experiment [6] can be described thus: Apaf-1 inhibitors, single-dose retest, confirmation, biochemical, fluorescence, DEVD-Rh110, 20 µM (AID 504614;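 active = mean inhibition of at least 40% at 20 µM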;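 note: plate controls were DMSO wells for no effect and DEVD-CHO caspase inhibitor control wells for full effect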). To be noted: reconstituted apoptosome, caspase-3 DEVD-Rh110 fluorescence; at 20 µM; stronger effect = higher value.
A short description of experiment [7]: Rh110 fluorescence interference by putative Apaf-1 inhibitors, confirmation, artefact control for Apaf-1 inhibitor project, biochemical, 20 µM (AID 504615;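 active = signal rise of 40% or more at 20 µM, treated as a fluorescence artifact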). To be noted: quenched caspase reaction, at 20 µM, stronger effect = higher value.
Experiment [8] is described as follows: fluorescence interference of Apaf-1 inhibitor hits, dose response, artefact control for Apaf-1 inhibitor project (AID 588538). Conditions: fluorescence interference counterscreen, Apaf-1 assay format. For orientation: The purpose of a counterscreen is to sort out artefacts and off-target activity.
Experiment [9] can be described thus: Peg3 promoter reporter inhibitors, retest, confirmation, cell-based, HeLa, luciferase reporter, single concentration (AID 602417;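 active = at 20 µM dose, 40% or more inhibition averaged across four replicates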). Conditions: HeLa PEG-Prom luciferase reporter, luminescence, overnight; at 20 µM; stronger effect = higher value. On the technique in general: A reporter such as luciferase makes a cellular process visible.
The target of experiment [10] is PEG-3 (UniProt Q6IN02). The experiment in a line: Peg3 promoter luciferase inhibitors, potency, dose response, cell-based, HeLa, CREF/GAPDH counter-screen panel (AID 624167). Conditions: HeLa PEG-Prom luciferase reporter, overnight, CREF/GAPDH counter-screens; run 1, dose range 1, at 100 µM (top of the series).
PEG-3, sequence (Q6IN02 whole entry, looked up): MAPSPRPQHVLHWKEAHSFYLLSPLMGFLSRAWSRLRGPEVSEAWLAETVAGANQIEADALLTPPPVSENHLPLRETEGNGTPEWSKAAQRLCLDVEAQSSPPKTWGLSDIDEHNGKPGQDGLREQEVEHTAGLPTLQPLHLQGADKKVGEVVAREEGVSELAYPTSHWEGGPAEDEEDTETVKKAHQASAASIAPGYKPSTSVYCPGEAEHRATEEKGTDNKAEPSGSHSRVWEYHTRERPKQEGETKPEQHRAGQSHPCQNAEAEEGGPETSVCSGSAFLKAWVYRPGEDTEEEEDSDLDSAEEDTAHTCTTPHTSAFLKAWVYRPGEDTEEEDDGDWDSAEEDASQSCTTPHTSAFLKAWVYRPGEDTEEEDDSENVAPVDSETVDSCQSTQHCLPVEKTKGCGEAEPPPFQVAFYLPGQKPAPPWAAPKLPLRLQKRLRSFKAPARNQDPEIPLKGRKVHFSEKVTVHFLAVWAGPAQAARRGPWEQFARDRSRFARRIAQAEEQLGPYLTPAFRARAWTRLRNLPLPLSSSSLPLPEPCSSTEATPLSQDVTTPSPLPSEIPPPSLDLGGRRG
The target of experiment [11] is PEG-3 (UniProt Q6IN02). Described as above. Conditions: HeLa PEG-Prom luciferase reporter, overnight, CREF/GAPDH counter-screens; run 2, dose range 1, at 100 µM (top of the series).
A short description of experiment [12]: activators of apoptotic CHOP UPR arm, confirmation, cell-based, CHO-CHOP luciferase reporter, single concentration (AID 463112; in the data active = activation above about 33%;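 note: 0% = DMSO wells and 100% = tunicamycin 10 µg/mL wells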). Conditions: CHO-CHOP cells, CHOP-luciferase reporter luminescence; at 10 µM; stronger effect = higher value; percent of tunicamycin response, DMSO as zero.
Experiment [13] in a line: PMA/ionomycin-induced NF-kB reporter inhibitors, Jurkat retest, confirmation, T-cell NF-kB inhibitor project, cell-based, luminescence, single concentration (AID 435020;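 active = inhibition reaching about 45% at 4 µM in either replicate, limit read from the data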;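 note: plate controls were PMA/ionomycin stimulated DMSO wells for no effect and unstimulated DMSO wells for full effect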). Conditions: Jurkat NF-kB luciferase, 16 h, at 4 µM, stronger effect = higher value.
Experiment [14] deals with Protein Mdm4 (Homo sapiens) + E3 ubiquitin-protein ligase Mdm2 (Homo sapiens) (UniProt O15151+Q00987). The experiment in a line: retested Mdm2-MdmX interaction blockers, confirmation, cell-based, luminescence, single concentration, set 2 (AID 504601;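 active = mean inhibition of the luminescence signal across two replicates at or above 26 percent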). Conditions: SaOS-2 split-luciferase Mdm2/MdmX complementation, at 8 µM, stronger effect = higher value.
Protein Mdm4 (Homo sapiens) + E3 ubiquitin-protein ligase Mdm2 (Homo sapiens), sequence (O15151 whole entry, looked up): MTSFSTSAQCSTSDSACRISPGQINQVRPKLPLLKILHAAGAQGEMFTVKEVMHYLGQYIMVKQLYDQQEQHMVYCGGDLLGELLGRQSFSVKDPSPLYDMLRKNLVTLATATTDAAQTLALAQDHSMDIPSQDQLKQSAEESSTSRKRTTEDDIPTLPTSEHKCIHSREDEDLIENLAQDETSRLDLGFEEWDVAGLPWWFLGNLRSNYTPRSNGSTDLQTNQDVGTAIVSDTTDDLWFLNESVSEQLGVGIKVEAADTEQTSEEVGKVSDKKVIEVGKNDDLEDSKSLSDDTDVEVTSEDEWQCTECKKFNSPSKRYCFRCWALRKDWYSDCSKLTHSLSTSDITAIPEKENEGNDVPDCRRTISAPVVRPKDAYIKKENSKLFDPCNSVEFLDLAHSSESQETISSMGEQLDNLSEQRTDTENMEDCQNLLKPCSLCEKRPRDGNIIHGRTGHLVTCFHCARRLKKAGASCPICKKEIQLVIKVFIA
Protein Mdm4 (Homo sapiens) + E3 ubiquitin-protein ligase Mdm2 (Homo sapiens), sequence (Q00987 whole entry, looked up): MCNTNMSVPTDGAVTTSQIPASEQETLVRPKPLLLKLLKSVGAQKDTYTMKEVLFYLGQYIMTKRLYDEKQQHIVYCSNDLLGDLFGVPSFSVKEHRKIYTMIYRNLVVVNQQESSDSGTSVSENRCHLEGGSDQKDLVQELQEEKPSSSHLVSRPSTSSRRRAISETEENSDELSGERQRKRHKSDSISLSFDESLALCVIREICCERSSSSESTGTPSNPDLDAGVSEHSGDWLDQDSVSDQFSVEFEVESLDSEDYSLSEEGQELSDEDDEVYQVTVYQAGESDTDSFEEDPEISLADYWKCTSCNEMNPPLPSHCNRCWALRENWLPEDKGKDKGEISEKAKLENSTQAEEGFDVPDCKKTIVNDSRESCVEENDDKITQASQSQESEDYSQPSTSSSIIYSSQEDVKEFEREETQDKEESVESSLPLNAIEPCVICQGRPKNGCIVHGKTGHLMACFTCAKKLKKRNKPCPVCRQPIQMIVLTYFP
A short description of experiment [15]: HIF-2a reporter inhibitor retest, confirmation, luminescence, 786-0 RCC cells (AID 651580;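 active = mean inhibition across four replicates of at least 40 percent at the single tested concentration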). To be noted: HIF-2a luciferase reporter luminescence, overnight, at 18.8 µM, stronger effect = higher value.
A short description of experiment [16]: HIF-1a luciferase reporter signal reduction – MiaPaCa-2 cells, single concentration, counter-screen for HIF-2a inhibitor project, confirmation (AID 651589;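 active = mean inhibition of the reporter signal across four replicates at the single tested dose of 50% or more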). Conditions: MiaPaCa-2 HIF-1a luciferase reporter, desferoxamine, overnight; at 18.8 µM; stronger effect = higher value.
Experiment [17] has as its target Tumor necrosis factor receptor superfamily member 10B (Homo sapiens) (UniProt O14763). The experiment in a line: caspase-8 TRAIL sensitization, hit retest, confirmation, cell-based, NB7+caspase-8, with/without TRAIL, luminescence panel (AID 651596; in the data active = activity above about 50%). Conditions: NB7 neuroblastoma + caspase-8, TRAIL sensitization, luminescence viability, with TRAIL, mean of runs, at 10 µM, stronger effect = higher value.

Assay in experiment [18]: as above
To be noted: NB7 neuroblastoma + caspase-8, without TRAIL, luminescence viability, without TRAIL, mean of runs, at 10 µM.

Experiment [19] addresses Carboxy-terminal domain RNA polymerase II polypeptide A small phosphatase 1 (Homo sapiens) (UniProt Q9GZU7). The experiment in a line: Scp-1 binding by thermal shift, confirmation, orthogonal assay for Scp-1 inhibitor project, biophysical, differential scanning fluorimetry (AID 540329;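 active = substances whose mean melting-temperature shift, as a percentage of the reference inhibitor's shift, reaches about 5.3%, limit read from the data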;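 note: 0% = Tm of DMSO wells and 100% = Tm with sodium orthovanadate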). Conditions: Recombinant SCP1, Sypro Orange thermal shift Tm; at 40 µM; stronger effect = higher value. (DSF heats the sample and reads unfolding from a dye or from intrinsic fluorescence.)

Some of the results follow. Active and inactive are the calls of the source. Unless noted, the rule behind the calls is not given here. Bounds are passed on as bounds.

Carboxy-terminal domain RNA polymerase II polypeptide A small phosphatase 1 (Homo sapiens), sequence (Q9GZU7 76-261 limits assumed): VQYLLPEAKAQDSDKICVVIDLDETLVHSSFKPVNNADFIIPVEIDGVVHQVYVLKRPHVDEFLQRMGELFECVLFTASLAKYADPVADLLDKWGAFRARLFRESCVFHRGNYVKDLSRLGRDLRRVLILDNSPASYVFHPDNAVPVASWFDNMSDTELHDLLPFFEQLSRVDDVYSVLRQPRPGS
Sentrin-specific protease 7 (Homo sapiens), sequence (Q9BQF6 706-1050 limits assumed): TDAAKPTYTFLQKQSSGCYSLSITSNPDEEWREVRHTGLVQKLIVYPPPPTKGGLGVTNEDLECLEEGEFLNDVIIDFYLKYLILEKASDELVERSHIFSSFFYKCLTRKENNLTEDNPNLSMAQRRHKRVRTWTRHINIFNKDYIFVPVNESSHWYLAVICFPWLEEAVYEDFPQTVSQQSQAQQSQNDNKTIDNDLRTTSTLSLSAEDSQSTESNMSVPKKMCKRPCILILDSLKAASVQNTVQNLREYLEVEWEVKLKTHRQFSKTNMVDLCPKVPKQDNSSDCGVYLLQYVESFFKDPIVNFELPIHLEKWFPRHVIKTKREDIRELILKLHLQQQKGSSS
Sentrin-specific protease 8 (Homo sapiens), sequence (Q96LD8 whole entry, looked up): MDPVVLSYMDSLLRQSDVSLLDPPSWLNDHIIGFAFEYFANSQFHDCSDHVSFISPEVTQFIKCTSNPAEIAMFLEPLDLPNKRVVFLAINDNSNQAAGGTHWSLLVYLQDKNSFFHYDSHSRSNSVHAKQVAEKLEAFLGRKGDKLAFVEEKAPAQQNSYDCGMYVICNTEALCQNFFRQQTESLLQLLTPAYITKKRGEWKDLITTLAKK
Tumor necrosis factor receptor superfamily member 10B (Homo sapiens), sequence (O14763 whole entry, looked up): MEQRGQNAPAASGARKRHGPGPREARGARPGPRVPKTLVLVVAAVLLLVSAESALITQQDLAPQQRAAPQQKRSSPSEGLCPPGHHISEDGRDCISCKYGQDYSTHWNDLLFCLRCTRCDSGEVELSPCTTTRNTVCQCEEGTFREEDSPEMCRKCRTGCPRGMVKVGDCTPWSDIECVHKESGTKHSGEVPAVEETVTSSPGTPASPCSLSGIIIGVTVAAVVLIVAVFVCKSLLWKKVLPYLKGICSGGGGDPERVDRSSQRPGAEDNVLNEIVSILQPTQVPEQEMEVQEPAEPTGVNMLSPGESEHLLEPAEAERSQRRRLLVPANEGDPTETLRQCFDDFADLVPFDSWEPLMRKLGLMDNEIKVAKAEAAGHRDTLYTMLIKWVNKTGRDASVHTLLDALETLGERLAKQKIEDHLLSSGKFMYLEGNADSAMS
Sentrin-specific protease 6 (Homo sapiens), sequence (Q9GZR1 628-1112 limits assumed): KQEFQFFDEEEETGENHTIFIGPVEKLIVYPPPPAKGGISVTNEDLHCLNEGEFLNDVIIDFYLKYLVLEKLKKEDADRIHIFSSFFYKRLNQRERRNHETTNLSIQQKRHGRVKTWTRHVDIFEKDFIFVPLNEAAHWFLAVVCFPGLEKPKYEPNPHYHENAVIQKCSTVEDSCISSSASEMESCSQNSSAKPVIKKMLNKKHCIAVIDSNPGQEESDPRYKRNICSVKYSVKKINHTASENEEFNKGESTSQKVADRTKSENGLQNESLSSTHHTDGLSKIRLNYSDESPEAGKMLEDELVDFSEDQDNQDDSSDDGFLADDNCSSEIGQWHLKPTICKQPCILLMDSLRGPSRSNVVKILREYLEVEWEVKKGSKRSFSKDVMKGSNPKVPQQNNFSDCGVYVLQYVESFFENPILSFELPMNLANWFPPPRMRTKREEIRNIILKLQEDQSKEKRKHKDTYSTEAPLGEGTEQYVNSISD

`C/C(=N/O)c1ccc2ccc3ccccc3c2c1`: the inhibition in experiment [1] was 64.6% (active); in [2] it was 61.5% (active); in [3] it was 79.5% (active); with Caspase-3 (Homo sapiens) it was 19.2% (inactive); in [4], 30.7% (inactive).

On to `Fc1ccc(C(OCCN2CCN(CCCc3ccccc3)CC2)c2ccc(F)cc2)cc1`, for which, in experiment [5], the inhibition is 30.4% (active).

On to `CCCCCn1c(=O)c(C(=O)Nc2c(C)n(C)n(-c3ccccc3)c2=O)c(O)c2ccccc21`, for which, in experiment [6], the inhibition is 42.9% (active). For the same compound, the activation (fluorescence interference) in experiment [7] was -2.75% (inactive). Besides, the IC50 in experiment [8] was > 100 µM (inactive).

`CC(Cc1ccccc1)NCCC(c1ccccc1)c1ccccc1` (centres undefined): the inhibition in experiment [6] was 12.8% (inactive); in experiment [9] it was 87.6% (active); with PEG-3 [10], 98%; with PEG-3 [11] it was 98.9%. Further, the activation (fluorescence interference) in [7] is 7.45% (inactive).

In the case of `O=C1NC(=O)N(CCc2ccc(F)cc2)C(=O)/C1=C/C=C/c1ccccc1`, in experiment [12], the activation is 90.1% (active).

As to `CCOC(=O)c1ccc(-[n+]2c(-c3ccccc3)cc(-c3ccccc3)cc2-c2ccccc2)cc1`, the inhibition in experiment [5] is 23.6% (active).

In the case of `C[C@@H]1O[C@@H](O[C@H]2C[C@@H](O)[C@]3(CO)[C@H]4[C@H](O)C[C@]5(C)[C@@H](C6COC(=O)C6)CC[C@]5(O)[C@@H]4CC[C@]3(O)C2)[C@H](O)[C@H](O)[C@H]1O` (some centres undefined), the inhibition in experiment [5] is 26.8% (active).

Take `C/C=C(\C)C(=O)OC1C(C)=C2C(C1OC(=O)CCCCC)C(C)(OC(C)=O)CC(OC(=O)CCC)C1(O)C2OC(=O)C1(C)O` (centres undefined): in experiment [5], the inhibition is 24.1% (active).

With `Cn1c(NN=O)nc2ccccc21`, the inhibition in experiment [5] is 35.8% (active).

`C[C@]12CC[C@H]3[C@@H](CC[C@]4(O)C[C@@H](O)CC[C@]34C=O)[C@@]1(O)CC[C@@H]2C1=CC(=O)OC1`: the inhibition in experiment [5] was 28% (active).

Regarding `CCCCCCCCCCCCn1ccc(=N)cc1`, the inhibition in [13] is 80.3% (active); in [14], 103% (active); in experiment [6], 32% (inactive); in [15], 64% (active); in [16], 106% (active). Besides, in experiment [7], the activation (fluorescence interference) is 3.55% (inactive). For the same compound, the activity in [17] worked out at 92.9%; in experiment [18] it was 80%.

For `O=Cc1cn(Cc2ccc([N+](=O)[O-])cc2)c2ccccc12`, the figures for the inhibition in the experiment with PEG-3 [10] and with PEG-3 [11] were 1.6% and 29.8%, respectively.

Turning to `O=c1[nH]c(=O)n(CCc2ccc(F)cc2)c(O)c1/C=N/N1CCCCC1`, the thermal shift relative to vanadate control in experiment [19] is -3.71% (inactive).

As for `O=C1NC(=S)N(c2ccccc2F)C(=O)/C1=C\c1cccs1`, the inhibition was determined as 102% in the experiment with PEG-3 [10] and 99% in the experiment with PEG-3 [11].

As to `CCN(CC)C(=O)Cn1cc(/C=C2\C(=O)NC(=O)N(c3ccccc3F)C2=O)c2ccccc21`, the inhibition with PEG-3 [10] turned out to be 102%; in the experiment with PEG-3 [11] it was 98.9%.

On to `COc1ccc(C(c2nnnn2-c2c(C)cccc2C)N2CCC(n3c(=O)[nH]c4ccccc43)CC2)cc1` (centres undefined), for which the inhibition with PEG-3 [10] is 63.7%; in the experiment with PEG-3 [11], 63.1%.

Regarding `Cc1cccc(C)c1-n1nnnc1C(c1ccccc1OC(F)(F)F)N1CCC(n2c(=O)[nH]c3ccccc32)CC1` (centres undefined), the values for the inhibition in the experiment with PEG-3 [10] and with PEG-3 [11] were 49.4% and 42%, respectively.

(Values after PubChem BioAssay.)
